PubChem BioAssay AID488911 (Broad Institute, 2010)
Results with a measured potency or affinity are listed apart. Calls of active or inactive are those of the source.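 The calls were made as follows: active = falling signal whose fitted half-effect dose is at or below ten times the top valid dose; inconclusive = flat fit showing a moderate drop, or a poor fit; inactive = the rest.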

Assay: mammalian cell toxicity in NIH-3T3 fibroblasts, dose response, cytotoxicity control for antifungal resistance reversal project, Alamar Blue, dry powder, set 2 (AID 488911)
Conditions: NIH-3T3 viability with fluconazole, 48 h; series mostly up to 26 µM

Structure (SMILES)	outcome
O=C(c1ccc(Cl)cc1)N1CCN(c2ncnc3ccccc23)CC1	inactive
O=C(c1ccc(Cl)cc1)C1CCN(c2ccnc3cc(Cl)ccc23)CC1	inactive
O=C(c1ccc(Cl)cc1)N1CCCN(c2ccnc3cc(Cl)ccc23)CC1	inactive
O=C(c1ccccc1Cl)N1CCN(c2ccnc3cc(Cl)ccc23)CC1	inactive
O=C(C1CCC1)N1CCN(c2ccnc3cc(Cl)ccc23)CC1	inactive
Clc1ccc2c(N3CCNCC3)ccnc2c1	inactive
O=C(Nc1ccc(Cl)cc1)N1CCN(c2ccnc3cc(Cl)ccc23)CC1	inactive
CC(C)CC(=O)N1CCN(c2ccnc3cc(Cl)ccc23)CC1	inactive
O=C(c1ccc(Cl)cc1)N1CCN(c2ccnc3ccc(Cl)cc23)CC1	inactive
O=C(c1ccc(Cl)cc1)N1CCN(c2ccnc3ccccc23)CC1	inactive
O=C(c1cccc(Cl)c1)N1CCN(c2ccnc3cc(Cl)ccc23)CC1	inactive
O=C(c1ccc(Cl)cc1)N1CCN(c2ccncc2)CC1	inactive
COCCC(=O)N1CCN(c2ccnc3cc(Cl)ccc23)CC1	inactive
O=C(c1ccc(Cl)cn1)N1CCN(c2ccnc3cc(Cl)ccc23)CC1	inactive
O=C(c1ccc(Cl)nc1)N1CCN(c2ccnc3cc(Cl)ccc23)CC1	inactive
COc1ccc2c(N3CCN(C(=O)c4ccc(Cl)cc4)CC3)ccnc2c1	inactive

Structure (SMILES)	outcome
CC1CN(c2ccnc3cc(Cl)ccc23)CCN1C(=O)c1ccc(Cl)cc1 (stereo unspecified)	inactive
CC(C)C(=O)N1CCN(c2ccnc3cc(Cl)ccc23)CC1	inactive
N#Cc1ccc(N2CCN(C(=O)c3ccc(Cl)cc3)CC2)nc1	inactive
O=C(c1ccc(Cl)cc1)N1CCN(c2ncnc3nc[nH]c23)CC1	inactive
CCCC(=O)N1CCN(c2ccnc3cc(Cl)ccc23)CC1	inactive
COc1ccc(C(=O)N2CCN(c3ccnc4cc(Cl)ccc34)CC2)cc1	inactive
Cc1cc(N2CCN(C(=O)c3ccc(Cl)cc3)CC2)c2ccccc2n1	inactive
O=C(c1ccc(F)cc1)N1CCN(c2ccnc3cc(Cl)ccc23)CC1	inactive
O=C(C1CCCCC1)N1CCN(c2ccnc3cc(Cl)ccc23)CC1	inactive
O=C(C1CCCC1)N1CCN(c2ccnc3cc(Cl)ccc23)CC1	inactive
O=C(c1ccc(Cl)cc1)N1CCN(c2ccccn2)CC1	inactive
O=C(c1ccc(Cl)cc1)N1CCNCC1	inactive
Cc1cc(N2CCN(C(=O)c3ccc(Cl)cc3)CC2)c2ccc(F)cc2n1	inactive
O=C(c1ccc(Cl)cc1)N1CCN(c2ccnc3cc(Cl)ccc23)CC1	inactive
COc1cccc2c(N3CCN(C(=O)c4ccc(Cl)cc4)CC3)cc(C)nc12	inactive
